Assay outcomes: PubChem BioAssay, National Center for Advancing Translational Sciences (NCATS)
Cruzain inh Det: qHTS Assay for Promiscuous and Specific Inhibitors of Cruzain (with detergent). Cruzipain (Trypanosoma cruzi), P25779. purified cruzain, Z-FR-AMC fluorescence, 0.01% Triton. Potency, µM, hits mostly inhibitors. 200,000 tested, 0.43% active; note: nearly all actives have a fitted effect of over 40% in size
Target sequence (P25779 123-467 limits assumed): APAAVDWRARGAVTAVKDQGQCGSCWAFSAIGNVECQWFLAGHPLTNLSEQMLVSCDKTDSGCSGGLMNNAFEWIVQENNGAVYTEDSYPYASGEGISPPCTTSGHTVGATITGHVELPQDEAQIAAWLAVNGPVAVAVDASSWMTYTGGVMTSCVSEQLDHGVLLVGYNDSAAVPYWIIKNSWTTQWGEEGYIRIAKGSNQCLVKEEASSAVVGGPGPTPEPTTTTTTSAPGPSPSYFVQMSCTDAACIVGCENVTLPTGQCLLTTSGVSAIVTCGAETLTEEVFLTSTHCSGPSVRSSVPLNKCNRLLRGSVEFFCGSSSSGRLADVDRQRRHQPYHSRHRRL
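In this qHTS format, compounds are incubated with 1.5 nM cruzain for 15 min at room temperature before 2 uM Z-FR-AMC is added. Release of AMC is followed at 360/450 nm, and progress is taken as the 60 s fluorescence difference.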
Cruzain noTriton: qHTS Assay for Promiscuous and Specific Inhibitors of Cruzain (without detergent); Potency, µM, actives largely listed as inhibitors; AID 1476, 2009; purified cruzain, Z-FR-AMC fluorescence, no detergent; 200,000 tested, 2.3% active; note: nearly all actives have a fitted effect of over 40% in size
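Purified cruzain at 1.5 nM, pre-incubated 15 min with compound at room temperature in 100 mM sodium acetate pH 5.5, 5 mM DTT, 0.00005% Triton X-100. Reaction started with 2 uM Z-FR-AMC; AMC fluorescence increase over 60 s gives rate.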
Large screens that a line does not name were inactive; ! = not active in a repeat. Sampled rows, rich in hits. Any-hit rate of the full collection: about 2.6%. Calls come from the whole dose curve; as a rule, active = well fitted curve in the direction sought with a large enough effect; inconclusive = small, poorly fitted or top-dose-only effect, or another doubt; inactive = no such curve, though single readings can be large; an effect the other way counts as inactive or inconclusive.

Cc1nnc(S(=O)(=O)c2ccc(N=Nc3c(N)nc(N)nc3N)cc2)s1	none
COc1ccc(CNC(=O)c2cc3cc(S(=O)(=O)N4CCCCC4)ccc3n2C)c(OC)c1	none
CCCNc1nc(N2CCOCC2)nc(N2CCOCC2)n1	none
Cc1cc(C(=O)COC(=O)CC2Sc3ccccc3NC2=O)c(C)n1-c1ccc2c(c1)OCO2 (stereo not drawn)	Cruzain noTriton 25µM
Cc1ccc(Nc2nnc(SCC(=O)Nc3ncc(S(=O)(=O)c4ccc([N+](=O)[O-])cc4)s3)s2)cc1	Cruzain noTriton 7.9µM
CCCCCn1c(CCNC(=O)c2cccc(C)c2)nc2ccccc21	Cruzain inh Det 13µM
CCN(CC)CCNC(=O)c1c(C)oc2ncnc(N3CCOCC3)c12	none
Cc1nn(-c2ccccc2)c(N2CCCC2)c1/C=N/O	none
CCNc1ncc2nc(-c3cc(F)cc(F)c3)c(=O)n(Cc3cccs3)c2n1	none
COc1ccc2c(c1)c(CC(=O)Nc1ccccc1OC)c(C)n2C(=O)c1ccc(Cl)cc1	Cruzain noTriton 15.8µM
Cc1ccc(Nc2nc(-c3sc(NC(=O)c4ccc([N+](=O)[O-])cc4)nc3C)cs2)cc1	Cruzain noTriton 7.9µM
Cc1ccc(C(=O)NNC(=O)CSc2nnc3c(n2)[nH]c2ccc(F)cc23)cc1	Cruzain noTriton inconclusive
CN(C)S(=O)(=O)c1ccc(C(=O)Nc2nc(-c3cc4ccccc4o3)cs2)cc1	Cruzain noTriton inconclusive
COc1nc(-c2ccccc2Cl)ccc1C#N	none
O=C(CSc1oc(-c2ccccc2)nc1S(=O)(=O)c1ccc(Cl)cc1)c1ccccc1	Cruzain noTriton inconclusive
O=C(O)c1cc(O)c2c(c1)[C@H]([C@H]1c3cc(C(=O)O)cc(O)c3C(=O)c3c(O[C@@H]4OC(CO)C(O)C(O)C4O)cccc31)c1cccc(O[C@@H]3OC(CO)C(O)C(O)C3O)c1C2=O (stereo partly drawn)	Cruzain inh Det 16µM, Cruzain noTriton inconclusive
CCCc1c(C)c2cccc(C)c2[nH]c1=O	none
Cc1sc(NC(=O)CN(C)C2CCCCC2)nc1-c1ccc2c(c1)CCN2S(=O)(=O)c1ccccc1	Cruzain noTriton 32µM
COc1ccc(CCC(=O)NCc2nc3cccnc3n2Cc2ccccc2)cc1	none
CC(=O)c1cccc(NC(=O)C2=CC(c3ccc(F)cc3)=NS(=O)(=O)N2C)c1	none
COC(=O)c1ccc(-c2nc3cc(Cl)c(N)cc3s2)cc1	Cruzain noTriton 7.94µM
Cc1cccc(C(=O)N2CCc3cc(CNC(=O)c4ccco4)ccc32)c1	none
Cc1ccc2c(=O)cc(C(=O)Nc3sc4c(c3C(=O)NCc3ccco3)CCC4)oc2c1	none
Cc1ccc2c(Cl)cc(Cl)c(OCC(=O)Nc3cccc(S(=O)(=O)N(C)C)c3)c2n1	Cruzain noTriton 13µM
O=C(Cn1nc2c(cc1=O)CCCC2)Nc1ccc(F)cc1F	none
Cn1ccnc1SCC(=O)c1cc2ccccc2o1	Cruzain noTriton 25.1µM
Cc1ccc2[nH]c(-c3ccccc3)cc(=O)c2c1	none
O=c1oc2ccccc2cc1-c1csc(NN=C2CCCC2)n1	none
CC(C)Cn1c(SCc2cccc(F)c2)nc2ccsc2c1=O	none
COc1ccccc1N=Nc1nc(-c2ccccc2)c(-c2ccccc2)[nH]1	none
O=C(Cc1ccccc1)Nc1nc2ccccc2[nH]1	none
O=C(NCCN1C(=O)S/C(=C\c2ccc(Cl)c(Cl)c2)C1=O)c1ccc2c(c1)C(=O)N(Cc1ccncc1)C2=O	Cruzain noTriton 13µM
CC(C)COC[C@H](CN(Cc1ccccc1)c1ccccc1)N1CCCC1	none
CCOC(=O)/C=c1\s/c(=C\c2ccc(C)cc2)c(=O)n1CC(=O)NCc1ccco1	Cruzain noTriton 16µM
CCCCCCCc1cc2c(cn1)C(=O)C(C)(OC(C)=O)C(O)=C2Cl (stereo not drawn)	none
Cc1cccc(-n2c(C)cc(/C=C3/C(=N)N4C(c5ccccc5)=CSC4=NC3=O)c2C)c1	Cruzain noTriton 5.01µM
Cc1ccc(C2=NC(c3ccc(F)cc3)=Nc3ccc(C)cc3N2)cc1	Cruzain noTriton 25µM
Cc1ccc(-n2nc3c(c2NC(=O)c2ccc4c(c2)OCO4)CSC3)cc1	Cruzain noTriton 16µM
Cn1c(=O)n(C)c2cc(/C=N/NC(=S)NCc3ccccc3)ccc21	Cruzain inh Det 11.2µM, Cruzain noTriton inconclusive
Cc1ccc(-n2c(=O)c3oc4ccccc4c3n(CC(=O)Nc3ccc(F)c(Cl)c3)c2=O)cc1C	Cruzain noTriton 10µM
COCc1cc(C)nc2sc3c(=O)n(-c4ccccc4C(F)(F)F)nnc3c12	none
CCOc1cccc(C2c3[nH]c4ccccc4c3CCN2C(=O)CSc2ccccc2)c1 (stereo not drawn)	Cruzain noTriton inconclusive
CCN(CC)c1nc(C#N)cc(-c2ccc(OC)cc2)n1	none
Cc1cccc(CSc2nc(N)c(C#N)c(-c3cccs3)c2C#N)c1	Cruzain noTriton 25µM
COCC(C)NC(=O)CSc1nc2ccccc2n1CCc1ccccc1 (stereo not drawn)	none
COc1nc(OC)nc(N2CCCCCC2)n1	none
O=C(Nc1ccc(Br)cc1F)c1cc(S(=O)(=O)NC2CCCC2)ccc1F	none
Cc1cccc(CCNC(=O)c2cc3c(=O)[nH]c4ccc(C)cc4c3s2)c1	none
CCSc1nc2c([nH]c3ccccc32)c(=O)n1-c1cccc(OC)c1	none
CN1/C(=C\C(=S)NC(=O)c2ccc([N+](=O)[O-])cc2)C(C)(C)c2ccccc21	Cruzain noTriton inconclusive
C/C(CC(=O)Nc1ccc(C)c(Cl)c1)=N\NC(=O)Cc1ccccc1	none
CC(/C=N/NC(=O)c1cc(-c2ccccc2)nc2ccccc12)=C\c1ccco1	Cruzain noTriton inconclusive
COc1ccccc1CNc1ncnc2c1c(-c1ccccc1)cn2-c1cccc(C)c1	Cruzain noTriton inconclusive
CCOc1cc(C2c3c(oc4ccccc4c3=O)C(=O)N2Cc2ccc3c(c2)OCO3)ccc1O (stereo not drawn)	none
CC1=C(C(=O)Nc2ccc(Cl)cc2)C(c2ccccc2C)n2ncc(C(=O)Nc3ccc(C)cc3)c2N1 (stereo not drawn)	Cruzain noTriton 31.6µM
COc1ccc(-c2sc(NC(C)=O)nc2-c2ccccc2)cc1	none
COc1ccccc1Nc1cc(C(=O)NCc2cccs2)c2ccccc2n1	Cruzain noTriton inconclusive
CCn1c2ccccc2c2cc(/C(C)=N/O)ccc21	none
CCC(c1nnnn1Cc1cccs1)N1CCN(c2nc3ccccc3s2)CC1 (stereo not drawn)	Cruzain noTriton inconclusive
CCn1c(=O)c2sccc2n2c(CCCC(=O)Nc3ccc(OC)c(OC)c3)nnc12	none
CCCc1cc(=O)oc2cc(C)c(CN3CCCC3)c(O)c12	none
O=C(Nc1ccc(F)c(F)c1)c1cc(S(=O)(=O)NCc2ccc3c(c2)OCO3)ccc1F	none
Cc1cc2nc(-c3ccc(SCC(=O)N4CCc5ccccc54)nc3)[nH]c2cc1C	Cruzain noTriton 15.8µM
O=c1c(O)c(-c2ccc(O)c(O)c2)oc2cc(O)cc(O)c12	Cruzain inh Det inconclusive, Cruzain noTriton 20µM!
COc1ccc(CCC(=O)N2CCc3c([nH]c4ccccc34)C2c2ccc(F)cc2)cc1 (stereo not drawn)	Cruzain noTriton inconclusive
Cc1nc(-c2ccc(S(=O)(=O)Nc3ccc(C#N)cc3)cc2)co1	none
O=C(Cn1c(=O)oc2ccccc21)Nc1nc(-c2ccc(Br)cc2)cs1	Cruzain noTriton 15.8µM
O=C(NC(Cc1ccccc1)C(=O)Oc1ccc2c(C(F)(F)F)cc(=O)oc2c1)OCc1ccccc1 (stereo not drawn)	Cruzain inh Det 11µM, Cruzain noTriton inconclusive
